The supplement of paper PMC8728848
About 410 targets per protein were measured; listed, in parts, are those with the strongest signals and a random draw of the rest.

Columns and labels:
Assay in all cases: glycan array binding signal (z-score within array); higher = stronger binding
Details in all cases: glycan notation: IUPAC condensed, linker removed
[1] = target: Fuc(a1-2)Gal(b1-3)GlcNAc(b1-2)Man(a1-3)[Fuc(a1-2)Gal(b1-3)GlcNAc(b1-2)Man(a1-6)]Man(b1-4)GlcNAc(b1-4)GlcNAc
Summary of the method: (§1)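 Glycan array data were curated from 3228 arrays in the Consortium for Functional Glycomics database and kept only where the protein sequence was available. Glycan names were converted to IUPAC-condensed notation, and columns mapping to the same glycan were averaged. The binding signal is a within-array Z-score, averaged across arrays of the same protein sequence at different concentrations or buffers and across linkers. Negative Z-scores can be read as non-binding.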

[2] = target: Fuc(a1-2)Gal(b1-3)GlcNAc(b1-3)[Neu5Ac(a2-6)Gal(b1-4)GlcNAc(b1-6)]Gal(b1-4)Glc
Summary of the method: as §1

[3] = target: Fuc(a1-2)Gal(b1-3)[Fuc(a1-4)]GlcNAc(b1-3)[Gal(b1-4)GlcNAc(b1-6)]Gal(b1-4)Glc
Summary of the method: as §1

[4] = target: Fuc(a1-2)[Gal(a1-3)]Gal(b1-3)GlcNAc(b1-2)Man(a1-3)[Fuc(a1-2)[Gal(a1-3)]Gal(b1-3)GlcNAc(b1-2)Man(a1-6)]Man(b1-4)GlcNAc(b1-4)[Fuc(a1-6)]GlcNAc
Summary of the method: as §1

[5] = target: Fuc(a1-2)[Gal(a1-3)]Gal(b1-3)GlcNAc(b1-6)GalNAc
Summary of the method: as §1

[6] = target: Fuc(a1-2)[GalNAc(a1-3)]Gal(b1-4)GlcNAc(b1-2)Man(a1-3)[Fuc(a1-2)[GalNAc(a1-3)]Gal(b1-4)GlcNAc(b1-2)Man(a1-6)]Man(b1-4)GlcNAc(b1-4)GlcNAc
Summary of the method: as §1

[7] = target: Fuc(a1-3)[Gal3S(b1-4)]GlcNAc
Summary of the method: as §1

[8] = target: Fuc(a1-3)[Gal3S(b1-4)]GlcNAc6S
Summary of the method: as §1

[9] = target: Gal(a1-3)Gal(b1-4)GlcNAc(b1-3)GalNAc
Summary of the method: as §1

[10] = target: Gal(a1-3)Gal(b1-4)[Fuc(a1-3)]GlcNAc(b1-2)Man(a1-3)[Gal(a1-3)Gal(b1-4)[Fuc(a1-3)]GlcNAc(b1-2)Man(a1-6)]Man(b1-4)GlcNAc(b1-4)GlcNAc
Summary of the method: as §1

[11] = target: Gal(a1-3)[Gal(a1-4)]Gal(b1-4)GlcNAc
Summary of the method: as §1

Gal(a1-4)Gal(b1-4)GlcNAc = target: Gal(a1-4)Gal(b1-4)GlcNAc
Summary of the method: as §1

[12] = target: Gal(a1-4)Gal(b1-4)GlcNAc(b1-2)Man(a1-3)[Gal(a1-4)Gal(b1-4)GlcNAc(b1-2)Man(a1-6)]Man(b1-4)GlcNAc(b1-4)GlcNAc
Summary of the method: as §1

[13] = target: Gal(b1-3)GlcNAc(b1-2)Man(a1-3)[GlcNAc(b1-4)][Gal(b1-3)GlcNAc(b1-2)Man(a1-6)]Man(b1-4)GlcNAc(b1-4)GlcNAc
Summary of the method: as §1

[14] = target: Gal(b1-3)GlcNAc(b1-3)Gal(b1-4)Glc
Summary of the method: as §1

[15] = target: Gal(b1-3)GlcNAc(b1-3)Gal(b1-4)[Fuc(a1-3)]GlcNAc
Summary of the method: as §1

[16] = target: Gal(b1-3)[Fuc(a1-4)]GlcNAc(b1-6)GalNAc
Summary of the method: as §1

[17] = target: Gal(b1-3)[GlcNAc(b1-6)]GalNAc
Summary of the method: as §1

[18] = target: Gal(b1-3)[Neu5Ac(a2-6)]GalNAc
Summary of the method: as §1

[19] = target: Gal(b1-4)GlcNAc(b1-2)[Gal(b1-4)GlcNAc(b1-6)]Man(a1-6)[Gal(b1-4)GlcNAc(b1-2)Man(a1-3)]Man(b1-4)GlcNAc(b1-4)[Fuc(a1-6)]GlcNAc
Summary of the method: as §1

[20] = target: Gal(b1-4)GlcNAc(b1-3)Gal(b1-4)GlcNAc(b1-2)[Gal(b1-4)GlcNAc(b1-3)Gal(b1-4)GlcNAc(b1-6)]Man(a1-6)[Gal(b1-4)GlcNAc(b1-3)Gal(b1-4)GlcNAc(b1-2)Man(a1-3)]Man(b1-4)GlcNAc(b1-4)[Fuc(a1-6)]GlcNAc
Summary of the method: as §1

[21] = target: Gal(b1-4)GlcNAc(b1-3)Gal(b1-4)GlcNAc(b1-3)Gal(b1-4)GlcNAc(b1-3)Gal(b1-4)GlcNAc(b1-2)Man(a1-3)[Gal(b1-4)GlcNAc(b1-3)Gal(b1-4)GlcNAc(b1-3)Gal(b1-4)GlcNAc(b1-3)Gal(b1-4)GlcNAc(b1-2)Man(a1-6)]Man(b1-4)GlcNAc(b1-4)[Fuc(a1-6)]GlcNAc
Summary of the method: as §1

Gal3S(b1-3)GlcNAc = target: Gal3S(b1-3)GlcNAc
Summary of the method: as §1

[22] = target: Gal3S(b1-4)[Fuc(a1-3)]GlcNAc
Summary of the method: as §1

Glc(b1-4)Glc = target: Glc(b1-4)Glc
Summary of the method: as §1

[23] = target: GlcNAc(a1-4)Gal(b1-4)GlcNAc(b1-3)Gal(b1-4)[Fuc(a1-3)]GlcNAc(b1-3)Gal(b1-4)[Fuc(a1-3)]GlcNAc
Summary of the method: as §1

[24] = target: GlcNAc(b1-2)Gal(b1-3)GalNAc
Summary of the method: as §1

[25] = target: GlcNAc(b1-2)Man(a1-3)[GlcNAc(b1-2)Man(a1-6)]Man(b1-4)GlcNAc(b1-4)GlcNAc
Summary of the method: as §1

[26] = target: GlcNAc(b1-2)[GlcNAc(b1-4)]Man(a1-3)[GlcNAc(b1-4)][GlcNAc(b1-2)[GlcNAc(b1-6)]Man(a1-6)]Man(b1-4)GlcNAc(b1-4)[Fuc(a1-6)]GlcNAc
Summary of the method: as §1

[27] = target: GlcNAc(b1-3)Gal(b1-4)GlcNAc(b1-3)Gal(b1-4)GlcNAc(b1-2)Man(a1-3)[GlcNAc(b1-3)Gal(b1-4)GlcNAc(b1-3)Gal(b1-4)GlcNAc(b1-2)Man(a1-6)]Man(b1-4)GlcNAc(b1-4)GlcNAc
Summary of the method: as §1

[28] = target: GlcNAc(b1-3)Gal(b1-4)GlcNAc(b1-3)Gal(b1-4)GlcNAc(b1-3)Gal(b1-4)GlcNAc(b1-2)[GlcNAc(b1-3)Gal(b1-4)GlcNAc(b1-3)Gal(b1-4)GlcNAc(b1-3)Gal(b1-4)GlcNAc(b1-6)]Man(a1-6)[GlcNAc(b1-3)Gal(b1-4)GlcNAc(b1-3)Gal(b1-4)GlcNAc(b1-3)Gal(b1-4)GlcNAc(b1-2)Man(a1-3)]Man(b1-4)GlcNAc(b1-4)[Fuc(a1-6)]GlcNAc
Summary of the method: as §1

[29] = target: GlcNAc(b1-4)GlcNAc(b1-4)GlcNAc(b1-4)GlcNAc(b1-4)GlcNAc
Summary of the method: as §1

[30] = target: Man(a1-3)[Man(a1-6)]Man(b1-4)GlcNAc(b1-4)GlcNAc
Summary of the method: as §1

[31] = target: Neu5Ac(a2-3)Gal(b1-3)[GlcNAc(b1-6)]GalNAc
Summary of the method: as §1

Neu5Ac(a2-3)Gal(b1-4)Glc = target: Neu5Ac(a2-3)Gal(b1-4)Glc
Summary of the method: as §1

[32] = target: Neu5Ac(a2-3)Gal(b1-4)GlcNAc(b1-2)Man
Summary of the method: as §1

[33] = target: Neu5Ac(a2-3)Gal(b1-4)GlcNAc(b1-6)[Neu5Ac(a2-3)Gal(b1-3)]GalNAc
Summary of the method: as §1

[34] = target: Neu5Ac(a2-3)Gal(b1-4)[Fuc(a1-3)]GlcNAc(b1-3)GalNAc
Summary of the method: as §1

[35] = target: Neu5Ac(a2-6)Gal(b1-4)GlcNAc(b1-2)Man(a1-6)[Gal(b1-4)GlcNAc(b1-2)Man(a1-3)]Man(b1-4)GlcNAc(b1-4)GlcNAc
Summary of the method: as §1

[36] = target: Neu5Ac(a2-6)Gal(b1-4)GlcNAc(b1-3)Gal(b1-3)GlcNAc
Summary of the method: as §1

[37] = target: Neu5Ac(b2-6)Gal(b1-4)GlcNAc
Summary of the method: as §1

B1: GS7807I-bvu-563-22-563 (Bacteroides vulgatus) (protein)
chain: IFSSCTDDFEKLNTSNIQVDPADLPFAAQCTEPMTYCYPPQQNMFQFWTNLTIDLYGGYFMTPNGNFTNGDMGENRGHSGGMYENYYLHIFNNTRRIIAQCDASGERGLSGVMRIVQAYGTLMTTDAYGPIPYSSILSGENEVYFEFDSQKDLYKAMLEDLSTAITDISAMGADEIAKLKSFDCWCNGDKDLWVKIANTMKLRMALRLSKRETEAGNAGMNLKAIATEAAQNTLATVNKDILIDKSLENEMWLMFNWGDCGFNANLVTIMSGTKDPRQPLYMTLNTGDIKNEAGTTTVAANSQYLGIRFASGLPAKPNSWGNFSGWIQGNNGSSYSMPLPIMKAAEAYFLLAEAKLRWDIGSESVKNLYENGIRVSMTNELAYRGAYAGIKEYPEGAVDAYINGTSTQIDYTDPIKAELSTPAVNKLSVKWDESASNEEKLERIITQKWLALFPLSTEGWAEQRRTGYPRFFPAFVNESNGAVNTEEGVRRVIYSSQAYDANAKGVEGGIKLLDEENSSKFGISGDKGGTHLWWDNADKGNF
glycan array binding signal (z-score) [1]: 4.25
glycan array binding signal (z-score) [2]: -0.639
glycan array binding signal (z-score) [3]: -0.806
glycan array binding signal (z-score) [4]: -0.026
glycan array binding signal (z-score) [5]: 0.231
glycan array binding signal (z-score) [6]: 0.159
glycan array binding signal (z-score) [7]: 0.384
glycan array binding signal (z-score) [8]: 0.755
glycan array binding signal (z-score) [9]: -1.06
glycan array binding signal (z-score) [10]: 3.63
glycan array binding signal (z-score) [11]: 0.09
glycan array binding signal (z-score) (Gal(a1-4)Gal(b1-4)GlcNAc): 0.073
glycan array binding signal (z-score) [12]: 2.76
glycan array binding signal (z-score) [13]: 3.75
glycan array binding signal (z-score) [14]: -1.02
glycan array binding signal (z-score) [15]: -0.396
glycan array binding signal (z-score) [16]: -0.343
glycan array binding signal (z-score) [17]: -0.484
glycan array binding signal (z-score) [18]: 0.238
glycan array binding signal (z-score) [19]: -0.297
glycan array binding signal (z-score) [20]: 2.61
glycan array binding signal (z-score) [21]: 3.21
glycan array binding signal (z-score) (Gal3S(b1-3)GlcNAc): 1.03
glycan array binding signal (z-score) [22]: 0.875
glycan array binding signal (z-score) (Glc(b1-4)Glc): -0.567
glycan array binding signal (z-score) [23]: 2.71
glycan array binding signal (z-score) [24]: 0.388
glycan array binding signal (z-score) [25]: -0.694
glycan array binding signal (z-score) [26]: -1.04
glycan array binding signal (z-score) [27]: 2.79
glycan array binding signal (z-score) [28]: 3.79
glycan array binding signal (z-score) [29]: -0.951
glycan array binding signal (z-score) [30]: -0.233
glycan array binding signal (z-score) [31]: 0.671
glycan array binding signal (z-score) (Neu5Ac(a2-3)Gal(b1-4)Glc): 0.689
glycan array binding signal (z-score) [32]: 2.84
glycan array binding signal (z-score) [33]: -0.221
glycan array binding signal (z-score) [34]: 5.03
glycan array binding signal (z-score) [35]: 1.71
glycan array binding signal (z-score) [36]: -0.945
glycan array binding signal (z-score) [37]: -0.47
